# PubChem BioAssay AID651821 (The Scripps Research Institute Molecular Screening Center, 2012)
# Hit rate of the full screen: of about 370,000 compounds, about 4,700 (1.3%) were called active.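 How the source made its calls: active means inhibition above the plate cutoff, the mean of all test compounds on that plate plus 3 SD (cut at about 35% in these data); inactive means the rest.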 What follows is part of a selection rich in actives, with near analogues and random picks from the rest.
# Test: binders of r(CAG) RNA repeats, primary screen, biochemical, fluorescence (AID 651821);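 further: 0% = DMSO alone and 100% = 100 µM mitoxantrone as full dye displacement; higher means more dye released from RNA so lower well fluorescence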
# Settings: r(CAG) RNA repeat, TO-PRO-1 dye displacement fluorescence; at 3 µM; hits give high values
row,SMILES,inhibition
1,C[N+]1(C)CCOC(O)(c2ccc(-c3ccc(C4(O)C[N+](C)(C)CCO4)cc3)cc2)C1 (stereo not given),3.46% (inactive)
2,O=Cc1cn(Cc2ccc(F)cc2Cl)c2ccccc12,-0.22% (inactive)
3,COc1ccc(N2C(=O)/C(=C/c3ccco3)C(=O)NC2=S)cc1,67.3% (active)
4,CC(C)(C)c1ccc(CN2C(=O)CN=C(c3ccccc3)c3ccccc32)cc1,-3.15% (inactive)
5,Cc1cc(=O)oc2c(C)c(OCC(=O)N3CCN(Cc4ccc5c(c4)OCO5)CC3)ccc12,-1.14% (inactive)
6,Cc1cc(N2CCNC[C@@H]2C)ccc1N1CC[C@H](O)C1,3.47% (inactive)
7,CCC1(CC(C)c2ccccc2)C(=O)NC(=O)NC1=O (stereo not given),1.88% (inactive)
8,COc1cc(OC)cc(C(=O)NCCN2CCC3(CC2)C(=O)NCN3c2ccccc2)c1,4.12% (inactive)
9,Cc1ccsc1C(=O)C1CCCN(Cc2ccc(O)cc2)C1 (stereo not given),-1.2% (inactive)
10,O=C1C2(Cl)C3(Cl)C4(Cl)C(Cl)(Cl)C5(Cl)C3(Cl)C1(Cl)C5(Cl)C24Cl (stereo not given),11.4% (inactive)
11,CCN(CC)C(=O)[C@@H]1C=C2c3cccc4[nH]c(Br)c(c34)C[C@H]2N(C)C1,2.23% (inactive)
12,O=S(=O)(c1ccccc1)N1CCC2CCNC2C1 (stereo not given),1.15% (inactive)
13,CN(C)C(=O)NC(O)C(Cl)(Cl)Cl (stereo not given),-3.56% (inactive)
14,CS(=O)(=O)N1CCC2CCNC2C1 (stereo not given),0.17% (inactive)
15,O=C(NC(=S)N1C[C@H]2C[C@H](C1)c1cccc(=O)n1C2)c1ccc(F)cc1,0.97% (inactive)
16,Cc1ccccc1CCC[C@@H](CC1CCCCC1)CN(C)C(=O)Oc1ccccc1,6.44% (inactive)
17,O=C1NC(=O)N(Cc2ccco2)C(=O)/C1=C\c1ccc(-c2ccc(F)cc2)o1,52.2% (active)
18,O=C1CC(=O)N(Cc2ccccc2)C(=O)N1CCCCCCN1C(=O)CC(=O)N(Cc2ccccc2)C1=O,68% (active)

row,SMILES,inhibition
1,O=c1[nH]c(=O)n(Cc2ccccc2)c(O)c1/C=N/Nc1c(F)c(F)c(F)c(F)c1F,0.55% (inactive)
2,CC/C(=N\NC(=O)c1ccccc1O)c1c(O)n(Cc2ccccc2)c(=O)[nH]c1=O,80.1% (active)
3,CCCCn1c(O)c(C(CC)=NCc2ccco2)c(=O)[nH]c1=O,-0.86% (inactive)
4,Brc1ccc2c(c1)CNCc1cnnn1-2,0.59% (inactive)
5,COc1ccccc1OC(=O)c1ccc(C)c(S(=O)(=O)N2CCOCC2)c1,-3.22% (inactive)
6,COc1ccc2c(c1)[C@]13CCCCC1C(C2)N(C)CC3 (stereo not given in full),3.99% (inactive)
7,COc1ccc2[nH]c3c(c2c1)CCN[C@H]3C,3.06% (inactive)
8,Clc1ccc([C@@H]2CC3CCC2N3)cn1 (stereo not given in full),1.8% (inactive)
9,CCc1nnc(NS(=O)(=O)c2ccc(N=Cc3c(O)n(-c4ccccc4)c(=O)[nH]c3=O)cc2)s1,5.87% (inactive)
10,COP(=O)(Sc1ccccc1)C(Cc1ccccc1)NC(=O)OCc1ccccc1 (stereo not given),-1.61% (inactive)
11,COc1cccc(N2C(=O)NC(=O)/C(=C\c3ccc([N+](=O)[O-])s3)C2=O)c1,56% (active)
12,COc1ccc2c(c1)[C@@]13CCCCC1[C@@H](C2)NCC3 (stereo not given in full),37.9% (active)
13,O=C1NC(=O)N(c2ccccc2)C(=O)/C1=C/c1ccc([N+](=O)[O-])s1,70.2% (active)
14,CC1=C(C(=O)Nc2ccccc2)SCCO1,5.19% (inactive)
15,O=c1[nH]c(=O)n(-c2ccccc2)c(O)c1C=NC12CN3CN(CN(C3)C1)C2,2.56% (inactive)
16,CCC(C)NC1(c2ccccc2)CCCCC1 (stereo not given),2.27% (inactive)
17,COc1ccc(CN2CCN(c3ccccc3F)CC2)c(OC)c1,-4.43% (inactive)
